Results reported in PubChem BioAssay (NCATS).
Inconclusive results are not listed. A call without a number means that no potency is given here. Values without a mark were called inactive. The source made the active and inactive calls. The call rests on the fitted dose curve; in most records, active means well fitted curve in the direction sought with a large enough effect; inconclusive means small, poorly fitted or top-dose-only effect, or another doubt; inactive means no such curve, though single readings can be large; an effect the other way counts as inactive or inconclusive. Square brackets hold non-standard residues; d marks the D form. Peptide text beside a SMILES is read from it. ξ: configuration not given here. ξTyr(βOH) = NC(C(=O)O)C(O)c1ccc(O)cc1

Experiments:
[1] = target: Cellular tumor antigen p53 (Homo sapiens) (UniProt P04637); test: Primary qHTS for small molecule compounds that upregulate eGFP-tagged delta133p53alpha (in N-terminal) cells. (AID 2060322); conditions: NCI-H358 eGFP-delta133p53alpha fluorescence, 24 h; activation: hits give high values; further: nearly all actives have a fitted effect of over 75% in size; further: potency means the concentration at half of the fitted maximal effect; on activation: series mostly up to about 56 µM
Cellular tumor antigen p53 (Homo sapiens), sequence (P04637 whole entry, looked up): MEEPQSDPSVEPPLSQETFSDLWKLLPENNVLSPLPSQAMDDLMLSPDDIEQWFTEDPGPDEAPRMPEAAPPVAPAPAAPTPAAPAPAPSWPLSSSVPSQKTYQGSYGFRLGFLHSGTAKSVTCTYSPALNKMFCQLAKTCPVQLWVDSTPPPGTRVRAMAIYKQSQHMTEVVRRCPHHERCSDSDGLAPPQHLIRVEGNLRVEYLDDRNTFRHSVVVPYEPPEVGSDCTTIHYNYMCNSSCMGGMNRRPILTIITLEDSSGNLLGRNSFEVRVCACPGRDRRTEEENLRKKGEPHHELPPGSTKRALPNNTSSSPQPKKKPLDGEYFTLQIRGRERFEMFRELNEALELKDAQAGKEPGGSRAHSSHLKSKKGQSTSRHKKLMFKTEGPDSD
How it was run: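 NCI-H358 cells pre-induced 24 h with 10 ng/ml doxycycline to express N-terminal eGFP-delta133p53alpha, then dosed 24 h at 37C without doxycycline; fixed, Hoechst-stained, GFP intensity by laser scanning cytometry, normalized to DMSO (0%) and 57.5 uM 5-azacytidine (100%).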

[2] = target: Aldehyde dehydrogenase, mitochondrial (Homo sapiens) (UniProt P05091); test: qHTS for Inhibitors of the Aldehyde Dehydrogenase Family (ALDH2) Primary screen (AID 2061308); further: nearly all actives have a fitted effect of over 55% in size
[3] = target: Retinaldehyde dehydrogenase 3 (Homo sapiens) (UniProt P47895); test: qHTS for Inhibitors of the Aldehyde Dehydrogenase Family (ALDH1A3) Primary screen (AID 2061315)

Compound	activation [1] [%]	Potency [2]	Potency [3]	Potency [1]	activity change, negative = inhibition [2]	activity change, negative = inhibition [3]
C[C@@H]1C[C@@H](O)[C@@]2(CO)C(CO)=CCC[C@@H]2[C@@]12C[C@@H](c1ccoc1)OC2=O	21.4	inactive	inactive	–	–	–
C=C1C[C@@]23CCC4[C@@](C)(CCC[C@@]4(C)C(=O)OC)C2CC[C@@H]1C3 (some centres undefined)	-32.8	inactive	inactive	–	–	–
C=C1C(=O)O[C@@H]2C3=C(C)CCC[C@]3(C)CC[C@@]12O	–	inactive	inactive	16.9 µM (active)	–	–
C=C[C@H]1[C@H](O[C@@H]2O[C@H](CO)[C@@H](O)[C@H](O)[C@H]2O)OC=C(C(=O)OC)[C@H]1C[C@@H]1c2cc(O)c(O)cc2CCN1C(C)=O	-6.11	inactive	inactive	–	–	–
CC(=O)O[C@@H](C[C@@H]1C=C(C)C(=O)O1)[C@H](C)[C@H]1CCC2[C@@]3(C)CC[C@H](O[C@@H]4O[C@H](CO)[C@@H](O)[C@H](O)[C@H]4O[C@@H]4O[C@@H](C)[C@H](O)[C@@H](O)[C@H]4O)C(C)(C)C3CC[C@@]2(C)[C@@]12COC(=O)C2 (some centres undefined)	1.79	inactive	inactive	–	–	–
C=C(C)[C@@H]1CC[C@]2(C)CC[C@]3(C)[C@H](CC[C@@H]4[C@@]5(C)CC[C@@H](O)C(C)(C)[C@@H]5CC[C@]43C)[C@@H]12	17.6	inactive	inactive	–	–	–
O=C(Nc1ccccc1-c1cn2c(CN3CCNCC3)csc2n1)c1ccc2ccccc2n1	11	inactive	inactive	–	–	–
COc1c(C)c(OCC=C(C)C)cc2c1COC2=O	-0.763	inactive	inactive	–	–	–
CC(C)c1ccc2c(c1)C(O)CC1C(C)(CO)CCCC21C (centres undefined)	-12.5	inactive	inactive	–	–	–
CC(C)C1NC(=O)CNC(=O)C2CCCN2C(=O)C(Cc2c[nH]c3ccccc23)NC(=O)CNC(=O)C(C(O)c2ccc(O)cc2)NC(=O)CNC1=O (centres undefined) (cyclo(G[ξTyr(βOH)]GWPGV); configuration not given here)	-9.92	inactive	inactive	–	–	–
C=C1C(O)CC2C(C(=O)O)=COC(O[C@@H]3O[C@H](COC(=O)c4ccc(O)cc4)[C@@H](O)[C@H](O)[C@H]3O)C12 (some centres undefined)	-6.11	inactive	inactive	–	–	–
COc1cccc(-c2cn(-c3ccc(CCN4CCC(O)CC4)cc3)c3ncnc(N)c23)c1	–	inactive	inactive	6.01 µM (active)	–	–
Cc1cccc(/C=N/Nc2cc(N3CCOCC3)n3nc(-c4ccncc4)cc3n2)c1	–	inactive	inactive	19 µM (active)	–	–
O=C(Nc1cc(C(F)(F)F)ccc1N1CCCCC1)c1ccncc1	-17.9	inactive	inactive	–	–	–
CC(C)c1cc2c(c(O)c1O[C@@H]1O[C@H](CO)[C@@H](O)[C@H](O)[C@H]1O)CC1(O)CCC(O)C(C)(C)C1CC2 (some centres undefined)	-22.1	inactive	inactive	–	–	–
COC(=O)[C@H](OC(C)=O)[C@H]1C(C)(C)C(=O)[C@H]2CC3=C4CC(=O)O[C@@H](c5ccoc5)[C@]4(C)CCC3[C@@]1(C)C2=O (some centres undefined)	2.68	inactive	inactive	–	–	–
C/C=C/C=C/C(O)=C1\C(O)=C(C)C(=O)[C@@]2(C)OC(=O)[C@@](C)(NC(=O)/C=C/C(=O)O)[C@@H]12	10.7	inactive	inactive	–	–	–
NC1CCC(Nc2cc(-c3cccc(NCc4cccc(F)c4)n3)c(Cl)cn2)CC1 (centres undefined)	–	inactive	inactive	1.51 µM (active)	–	–
COc1cccc(NCCC2(c3ccccc3)CC(C)(C)OC(C)(C)C2)c1	–	inactive	inactive	21.7 µM (active)	–	–
C=C1C(OC(C)=O)C(=O)C2C(C)(C)C(O)CCC2(C)C1CC(OC(C)=O)/C(C)=C/COC(C)=O (centres undefined)	-14.5	inactive	inactive	–	–	–
CC(C)c1c(O)ccc2c1CC[C@H]1C(C)(C)CCC[C@]21C	25.9	inactive	inactive	–	–	–
COc1ccc(/C=C/C(=O)O[C@H]2[C@H](O[C@H]3[C@@H]4C=CO[C@@H](O[C@@H]5O[C@H](CO)[C@@H](O)[C@H](O)[C@H]5O)[C@@H]4[C@@]4(CO)O[C@@H]34)O[C@@H](C)[C@H](O)[C@H]2OC(C)=O)cc1	-0.763	inactive	inactive	–	–	–

Compound	activation [1] [%]	Potency [2]	Potency [3]	Potency [1]	activity change, negative = inhibition [2]	activity change, negative = inhibition [3]
CC1OC(O[C@H]2[C@@H](O)C[C@@]3(C)C([C@H](O)C[C@]4(C)C3CC=C3C5CC(C)(C)CC[C@]5(C(=O)OC5OC(CO)C(O)C(O)C5OC5OCC(OC6OCC(OC7OCC(O)C(O)C7O)C(O)C6O)C(OC6OCC(O)(CO)C6O)C5O)CC[C@]34C)[C@]2(C)CO)C(O)C(O)C1O (some centres undefined)	-6.11	–	–	–	-1.36% [at 11.2 µM]	-4.53% [at 11.2 µM]
C/C=C(/C)C(=O)OC1C(OC(C)=O)C23C(O)OC4(CCC5C6(C)CCC(OC7OC(C(=O)O)C(O)C(OC8OC(CO)C(O)C(O)C8OC8OC(C)C(O)C(O)C8OC8OCC(O)C(O)C8O)C7OC7OC(CO)C(O)C(O)C7O)C(C)(C)C6CCC5(C)C4(C)CC2OC(C)=O)C3CC1(C)C (centres undefined)	-7.63	–	–	–	23.8% [at 11.2 µM]	2.15% [at 11.2 µM]
CCC(C)(C)C1CCc2c(sc(NC(=O)c3ccc(Br)cc3)c2C#N)C1 (centres undefined)	-0.333	inactive	inactive	–	–	–
C=C1[C@H]2CC[C@]3(O)[C@@](CC[C@@H]4[C@](C)(C(=O)O)CCC[C@]43C)(C2)[C@H]1OC(=O)/C(C)=C\C	15.2	inactive	inactive	–	–	–
CC1CCC2(NC1)OC1C(=O)C3C4CCC5CC(O[C@@H]6O[C@H](CO)[C@@H](O)[C@H](O)[C@H]6O[C@@H]6O[C@@H](C)[C@H](O)[C@@H](O)[C@H]6O)CCC5(C)C4CCC3(C)C1C2C (some centres undefined)	10.7	inactive	inactive	–	–	–
C=C1C(OC2OCC(O)C(O)C2O)CC2C(C)(C)C(O)CCC2(C)C1CC/C(C)=C\CO (centres undefined)	7.63	inactive	inactive	–	–	–
CC(=O)N[C@H]1[C@H](O[C@H]2CC[C@@]3(C)C(CC[C@]4(C)C3CC=C3C5CC(C)(C)CC[C@]5(C(=O)O)C(O)C[C@]34C)C2(C)C)O[C@H](CO[C@@H]2O[C@H](C)[C@H](O)[C@H](O)[C@H]2O[C@@H]2OC[C@@H](O)[C@H](O)[C@H]2O)[C@@H](O)[C@@H]1O (some centres undefined)	13.4	inactive	inactive	–	–	–
O=C1CCC=CC1(O)C(=O)OCc1ccccc1O[C@@H]1O[C@H](CO)[C@@H](O)[C@H](O)[C@H]1O (some centres undefined)	15.3	inactive	inactive	–	–	–
C[C@@H](c1nc(-c2ccc(C#N)cc2)cs1)[C@](O)(Cn1cncn1)c1cc(F)ccc1F	-2.33	inactive	inactive	–	–	–
C=C(C(=O)O)[C@H]1C[C@]2(C)[C@@H](O)CC[C@]23O[C@H]1C[C@@H]3C	18.8	inactive	inactive	–	–	–
C=C1CCC(OC(C)=O)C2(C)CC3(O)OC(=O)C(C)=C3CC12 (centres undefined)	-2.29	inactive	inactive	–	–	–
O=C1NC(Cc2ccc(O)cc2)C(=O)N2CCCC12 (centres undefined)	-19.8	inactive	inactive	–	–	–
CC(=O)O[C@H]1C[C@@](O)(C(C)C)C2[C@@H](OC(=O)c3ccc(O)cc3)C[C@@]3(C)O[C@H]3C[C@]21C (some centres undefined)	-6.11	inactive	inactive	–	–	–
COc1cc(C)c(C(=O)O[C@@H]2[C@H](O)[C@@H](CO)O[C@H]2n2ccc(=O)[nH]c2=O)c(OC)c1	-5.34	inactive	inactive	–	–	–
C/C=C1/[C@H](O[C@@H]2O[C@H](CO)[C@@H](O)[C@H](O)[C@H]2O)OC=C2C(=O)O[C@@H]3C[C@@H](C(C)CO)[C@H](COC(=O)C[C@H]21)[C@H]3C (some centres undefined)	-3.57	inactive	inactive	–	–	–
CC1CCCC(SCC(O)C(=O)O)CC(=O)c2c(O)cc(O)cc2CC(=O)O1 (centres undefined)	-1.53	inactive	inactive	–	–	–
CC(CCC1(O)OC2CC3C4CC=C5C[C@@H](O[C@@H]6O[C@H](CO)[C@@H](O[C@@H]7O[C@@H](C)[C@H](O)[C@@H](O)[C@H]7O)[C@H](O)[C@H]6O[C@@H]6O[C@@H](C)[C@H](O)[C@@H](O)[C@H]6O)CC[C@]5(C)C4CC[C@]3(C)[C@@]2(O)[C@@H]1C)CO[C@@H]1O[C@H](CO)[C@@H](O)[C@H](O)[C@H]1O (some centres undefined)	-8.04	inactive	inactive	–	–	–
CN1CCc2nc(C(=O)N[C@@H]3C[C@@H](C(=O)N(C)C)CC[C@@H]3NC(=O)C(=O)Nc3ccc(Cl)cn3)sc2C1	1.91	inactive	inactive	–	–	–
CC[N+]1(CC)CCC(=C(c2ccccc2)c2ccccc2)C1C (centres undefined)	-5.67	inactive	inactive	–	–	–
CCCCC1CCC(c2nc(-c3ccncc3)no2)CC1 (centres undefined)	-6.68	inactive	inactive	–	–	–
CC(=O)O[C@@H]1[C@H](O)[C@@H](O[C@@H]2O[C@@H](C)[C@H](O[C@@H]3OC[C@@H](O)[C@H](O[C@@H]4OC[C@@H](O)[C@H](O)[C@H]4O)[C@H]3O)[C@@H](O[C@@H]3O[C@H](CO)[C@@H](O)[C@H](O)[C@H]3O)[C@H]2O)[C@H](OC(=O)[C@]23CCC(C)(C)C[C@H]2C2=CCC4[C@@]5(C)CC[C@H](O[C@@H]6O[C@H](C(=O)O)[C@@H](O)[C@H](O[C@@H]7OC[C@@H](O)[C@H](O)[C@H]7O)[C@H]6O[C@@H]6O[C@H](CO)[C@H](O)[C@H](O)[C@H]6O)[C@@](C)(C=O)C5CC[C@@]4(C)[C@]2(C)CC3)O[C@@H]1C (some centres undefined)	-9.16	–	–	–	5.14% [at 11.2 µM]	-8.36% [at 11.2 µM]
